Source: PubChem BioAssay (Tox21)
Results filed as inconclusive are left out. Calls of active or inactive are those of the source. Unless noted, calls come from the whole dose curve; as a rule, active = well fitted curve in the direction sought with a large enough effect in the repeat runs; inconclusive = weak or mixed curves; inactive = no such curve, though single readings can be large; an effect the other way counts as inactive or inconclusive.

How the values were obtained:
[1] = qHTS assay to identify small molecule agonists of the estrogen receptor beta (ER-beta) signaling pathway - cell viability counter screen (AID 1259380); note: nearly all actives have a fitted effect of over 30% in size; note: potency is the fitted concentration of half-maximal effect
Method in brief: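 Viability of ER-beta-UAS-bla HEK293T cells was determined by CellTiter-Glo luminescence following 16 hr treatment with test compounds at 37C.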

[2] = target: Androgen receptor (Homo sapiens) (UniProt P10275); assay: qHTS assay to identify small molecule agonists of the androgen receptor (AR) signaling pathway in the presence of an antagonist (AID 1259381; calls by dose curve; note: nearly all actives have a fitted effect of over 15% in size; note: potency is the fitted concentration of half-maximal effect)
Sequence of Androgen receptor (Homo sapiens) (P10275 whole entry, looked up): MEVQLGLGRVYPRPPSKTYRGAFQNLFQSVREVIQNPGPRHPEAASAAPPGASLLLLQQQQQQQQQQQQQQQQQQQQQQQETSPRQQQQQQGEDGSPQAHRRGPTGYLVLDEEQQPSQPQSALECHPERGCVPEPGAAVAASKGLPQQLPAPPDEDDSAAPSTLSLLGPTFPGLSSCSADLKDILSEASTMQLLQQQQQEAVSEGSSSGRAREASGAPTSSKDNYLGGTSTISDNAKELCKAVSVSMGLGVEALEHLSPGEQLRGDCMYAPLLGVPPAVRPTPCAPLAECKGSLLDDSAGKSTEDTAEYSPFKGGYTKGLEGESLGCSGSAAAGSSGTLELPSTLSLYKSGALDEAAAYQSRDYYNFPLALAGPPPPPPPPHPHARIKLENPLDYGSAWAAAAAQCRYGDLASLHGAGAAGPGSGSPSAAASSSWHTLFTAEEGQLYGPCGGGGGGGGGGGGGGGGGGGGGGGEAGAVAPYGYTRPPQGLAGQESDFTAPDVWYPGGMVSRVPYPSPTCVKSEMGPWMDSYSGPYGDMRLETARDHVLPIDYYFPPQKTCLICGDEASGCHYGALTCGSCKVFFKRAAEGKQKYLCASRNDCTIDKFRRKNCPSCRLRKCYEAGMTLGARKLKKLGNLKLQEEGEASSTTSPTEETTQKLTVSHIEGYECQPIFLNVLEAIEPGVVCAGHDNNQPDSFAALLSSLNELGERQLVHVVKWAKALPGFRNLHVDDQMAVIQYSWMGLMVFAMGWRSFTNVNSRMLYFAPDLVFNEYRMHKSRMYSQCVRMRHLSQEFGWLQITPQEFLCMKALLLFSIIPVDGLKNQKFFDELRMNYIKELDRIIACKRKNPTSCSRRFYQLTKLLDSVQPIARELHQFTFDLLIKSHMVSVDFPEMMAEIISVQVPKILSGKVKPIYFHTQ
Method in brief: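 Here, 15-concentration compound series were pin-transferred onto MDA-kb2 MMTV-luciferase cells already dosed with nilutamide (3.0uM final). After 16hr at 37C, ONE-Glo was added and luminescence read 30min later at room temperature.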

[3] = qHTS assay to identify small molecule antagonists of the estrogen receptor beta (ER-beta) signaling pathway - cell viability counter screen (AID 1259382); note: nearly all actives have a fitted effect of over 55% in size; note: potency is the fitted concentration of half-maximal effect;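 for activity change, negative = cytotoxicity: HEK293T cells carrying ER-beta-UAS-bla reporter stimulated with estradiol; series mostly up to about 92 µM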
Method in brief: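 Tox21 10K library tested in qHTS format on ER-beta-bla HEK293T cells stimulated with 1nM E2; 16 hr treatment at 37C. Same-well CellTiter-Glo luminescence served as the cell viability measure.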

[4] = target: Estrogen receptor (Homo sapiens) (UniProt P03372); assay: qHTS assay to identify small molecule agonists of the estrogen receptor alpha (ER-alpha) signaling pathway in the presence of an antagonist (AID 1259383; calls by dose curve; note: top concentration of the series differs between compounds; nearly all actives have a fitted effect of over 15% in size)
Sequence of Estrogen receptor (Homo sapiens) (P03372 whole entry, looked up): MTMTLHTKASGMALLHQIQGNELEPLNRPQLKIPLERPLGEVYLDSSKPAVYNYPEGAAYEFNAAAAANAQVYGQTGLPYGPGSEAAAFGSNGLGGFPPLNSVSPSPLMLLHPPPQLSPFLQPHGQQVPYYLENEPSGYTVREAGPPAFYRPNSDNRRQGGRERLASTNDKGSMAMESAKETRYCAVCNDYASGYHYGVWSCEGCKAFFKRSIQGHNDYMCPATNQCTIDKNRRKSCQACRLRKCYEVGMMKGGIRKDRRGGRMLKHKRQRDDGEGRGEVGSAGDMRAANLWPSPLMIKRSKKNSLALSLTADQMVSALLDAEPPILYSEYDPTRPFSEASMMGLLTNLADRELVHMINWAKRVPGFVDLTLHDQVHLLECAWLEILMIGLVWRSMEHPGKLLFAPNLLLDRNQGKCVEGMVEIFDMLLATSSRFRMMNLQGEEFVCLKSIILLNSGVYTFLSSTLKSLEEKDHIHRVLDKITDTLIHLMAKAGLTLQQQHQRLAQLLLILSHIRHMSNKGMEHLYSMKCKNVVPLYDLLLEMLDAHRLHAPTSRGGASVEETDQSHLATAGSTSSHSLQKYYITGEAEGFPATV
Method in brief: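 In VM7Luc4E2 cells, 4,000 per well, compounds at 15 concentrations were co-incubated 22hr at 37C with 10.0nM final ICI-182,780. Luminescence from the stably transfected 4×ERE-luciferase reporter was recorded 30min after ONE-Glo addition.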

[5] = qHTS assay to identify small molecule agonists of the estrogen receptor alpha (ER-alpha) signaling pathway in the presence of an antagonist - cell viability counter screen (AID 1259386);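 note: cells exposed to compounds for 22 h at 37 °C before the viability read; nearly all actives have a fitted effect of over 30% in size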; note: potency is the fitted concentration of half-maximal effect; for activity change, negative = cytotoxicity: series mostly up to about 92 µM
Method in brief: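 Fluorescent CellTiter-Fluor viability signal from VM7Luc4E2 cells, with the reagent added during the final hour of a 22hr compound exposure at 37C in the presence of 10.0nM ICI-182,780.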

[6] = target: Progesterone receptor (Homo sapiens) (UniProt P06401); assay: qHTS assay to identify small molecule agonists of the progesterone receptor (PR) signaling pathway (AID 1346784; calls by dose curve; note: nearly all actives have a fitted effect of over 30% in size)
Sequence of Progesterone receptor (Homo sapiens) (P06401 whole entry, looked up): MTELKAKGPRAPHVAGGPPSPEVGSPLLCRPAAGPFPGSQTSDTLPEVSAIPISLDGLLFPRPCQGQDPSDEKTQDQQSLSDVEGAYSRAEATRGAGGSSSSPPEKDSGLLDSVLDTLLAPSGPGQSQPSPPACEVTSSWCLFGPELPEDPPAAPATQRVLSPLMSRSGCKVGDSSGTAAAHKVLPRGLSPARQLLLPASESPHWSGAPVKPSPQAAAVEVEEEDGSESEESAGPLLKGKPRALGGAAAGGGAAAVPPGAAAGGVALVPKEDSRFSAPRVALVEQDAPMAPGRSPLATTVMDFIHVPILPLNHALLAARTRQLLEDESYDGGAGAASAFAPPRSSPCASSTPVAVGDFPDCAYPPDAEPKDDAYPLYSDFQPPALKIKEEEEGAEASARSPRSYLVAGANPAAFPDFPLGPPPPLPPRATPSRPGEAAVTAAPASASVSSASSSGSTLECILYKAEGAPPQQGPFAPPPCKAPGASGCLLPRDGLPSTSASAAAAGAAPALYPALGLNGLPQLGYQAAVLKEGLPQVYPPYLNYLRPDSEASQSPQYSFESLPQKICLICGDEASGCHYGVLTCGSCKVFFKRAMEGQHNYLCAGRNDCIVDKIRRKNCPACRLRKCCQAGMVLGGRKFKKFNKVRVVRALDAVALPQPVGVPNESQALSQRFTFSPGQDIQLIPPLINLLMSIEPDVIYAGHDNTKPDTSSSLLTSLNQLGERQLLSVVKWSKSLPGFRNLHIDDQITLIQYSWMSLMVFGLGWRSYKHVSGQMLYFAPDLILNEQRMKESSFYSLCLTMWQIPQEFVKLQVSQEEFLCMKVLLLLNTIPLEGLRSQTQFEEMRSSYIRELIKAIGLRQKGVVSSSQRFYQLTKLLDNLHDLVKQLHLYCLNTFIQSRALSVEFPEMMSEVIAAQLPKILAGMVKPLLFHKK
Method in brief: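 Compounds were tested for PR agonism in HEK 293T cells bearing a beta-lactamase gene under UAS control. Treatment lasted 16 hr at 37C; signal came from fluorescence of a FRET substrate.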

[7] = target: Progesterone receptor (Homo sapiens) (UniProt P06401); assay: qHTS assay to identify small molecule antagonists of the progesterone receptor (PR) signaling pathway (AID 1346795; active = well fitted inhibition curve with a large enough effect in the signal ratio in the repeat runs, not every such curve was filed as active; the % refers to the signal ratio)
Method in brief: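 In HEK293T cells bearing the PR-UAS-bla reporter, compound effects on promegestone-driven (1 nM) beta-lactamase expression are assessed after 16 hr using a fluorescent FRET substrate incubated 2 hr at room temperature.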

[8] = qHTS assay to identify small molecule antagonists of the progesterone receptor (PR) signaling pathway - cell viability counter screen (AID 1346798); note: nearly all actives have a fitted effect of over 50% in size; note: potency is the fitted concentration of half-maximal effect; for activity change, negative = cytotoxicity: series mostly up to about 92 µM
Method in brief: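 Following a 4 hr attachment, PR-UAS-bla HEK293T cells in charcoal-stripped FBS medium were exposed to compounds with R5020 for 16 hr; CellTiter-Glo was added and luminescence read after 30 min at room temperature.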

[9] = qHTS assay to identify small molecule agonists or antagonists of the thyroid stimulating hormone receptor (TSHR) signaling pathway - wild type cell line counter screen (AID 1259384; calls by dose curve)
Method in brief: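 Wild-type Hek293 cells, 800/well, 18 h at 37C, then compound with Ro20-1724 for 30 min RT. cAMP by HTRF (cAMP-d2/anti-cAMP cryptate), 1 h RT, fluorescence read. 15 concentrations, triplicates.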

[10] = target: Thyrotropin receptor (Homo sapiens) (UniProt P16473); assay: qHTS assay to identify small molecule antagonists of the thyroid stimulating hormone receptor (TSHR) signaling pathway (AID 1259385; calls by dose curve; note: nearly all actives have a fitted effect of over 20% in size; note: potency is the fitted concentration of half-maximal effect)
Sequence of Thyrotropin receptor (Homo sapiens) (P16473 whole entry, looked up): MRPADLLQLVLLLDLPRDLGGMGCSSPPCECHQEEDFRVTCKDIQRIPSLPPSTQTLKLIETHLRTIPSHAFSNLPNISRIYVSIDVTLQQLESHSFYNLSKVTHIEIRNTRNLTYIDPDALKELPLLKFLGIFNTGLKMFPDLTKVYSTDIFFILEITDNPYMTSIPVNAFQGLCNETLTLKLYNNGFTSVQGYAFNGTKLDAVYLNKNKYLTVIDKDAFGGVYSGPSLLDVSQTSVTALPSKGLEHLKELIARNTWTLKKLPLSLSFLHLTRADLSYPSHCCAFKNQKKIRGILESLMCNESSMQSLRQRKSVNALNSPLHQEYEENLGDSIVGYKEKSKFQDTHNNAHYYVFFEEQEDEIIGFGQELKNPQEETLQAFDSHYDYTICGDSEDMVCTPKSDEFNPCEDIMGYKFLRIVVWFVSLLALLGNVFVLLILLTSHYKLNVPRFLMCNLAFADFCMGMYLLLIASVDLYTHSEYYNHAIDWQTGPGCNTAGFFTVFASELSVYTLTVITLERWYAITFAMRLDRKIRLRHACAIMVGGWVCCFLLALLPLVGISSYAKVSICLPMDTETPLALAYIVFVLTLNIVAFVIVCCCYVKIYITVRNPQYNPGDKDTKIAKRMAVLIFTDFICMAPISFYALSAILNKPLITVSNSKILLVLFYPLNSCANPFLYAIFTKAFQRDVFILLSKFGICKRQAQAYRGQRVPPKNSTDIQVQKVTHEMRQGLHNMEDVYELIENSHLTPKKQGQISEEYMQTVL
Method in brief: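 TSHR-HEK293 cells (800/well) plated 18 h, then compounds with Ro20-1724 and TSH at 1.5 ng/mL final, 30 min at room temperature. cAMP quantified by HTRF (cAMP-d2/anti-cAMP-cryptate, 1 h); 15 concentrations in triplicate.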
% is set by controls: 0 for no effect and ±100 for the full control effect.

CSc1nnc(C(C)(C)C)c(=O)[nH]1
inactive: Potency [1] | Potency [2] | Potency [3] | Potency [4] | Potency [5] | outcome [6] | Potency [7]

CCc1cccc(CC)c1
inactive: Potency [1] | Potency [2] | Potency [3] | Potency [4] | Potency [5] | outcome [6] | Potency [7] | Potency [8]

CN(C)CCOc1ccc(/C(=C(/CCCl)c2ccccc2)c2ccccc2)cc1
active: Potency [1] 40.5 µM | Potency [3] 45.5 µM | Potency [10] 40.5 µM
inactive: Potency [2] | Potency [9]

C=Cc1ccncc1
inactive: Potency [1] | Potency [2] | Potency [3] | Potency [9] | Potency [10] | Potency [5] | outcome [6] | Potency [7] | Potency [8]

N#Cc1nc(Cl)c(Cl)c(Cl)c1Cl
inactive: Potency [2] | Potency [9] | Potency [10]
active: Potency [1] 15.4 µM | Potency [3] 30.6 µM

CC(=O)[C@]1(O)Cc2c(O)c3c(c(O)c2[C@@H](O[C@H]2C[C@H](N)[C@H](O)[C@H](C)O2)C1)C(=O)c1ccccc1C3=O
active: Potency [1] 2.66 µM | Potency [5] 18.8 µM
inactive: Potency [2] | Potency [3] | Potency [4] | Potency [8]

Cc1ccc(N=Nc2c(O)ccc3ccccc23)c(C)c1
inactive: Potency [1] | Potency [3] | Potency [4] | Potency [9] | Potency [10] | outcome [6] | Potency [8]
active: Potency [2] 0.335 µM

CN[C@H]1CC[C@@H](c2ccc(Cl)c(Cl)c2)c2ccc(S(N)(=O)=O)cc21
inactive: Potency [2] | Potency [4] | Potency [9] | Potency [5]
active: Potency [1] 19.3 µM | Potency [3] 21.7 µM | Potency [8] 48.6 µM

CN(C[C@@H](CC[N+]12CCC(C3CCCCC3)(CC1)CC2)c1ccc(Cl)c(Cl)c1)C(=O)c1cc(C(F)(F)F)cc(C(F)(F)F)c1
inactive: Potency [2] | Potency [4] | Potency [9] | Potency [10]
active: Potency [1] 30.6 µM | Potency [3] 17.2 µM | Potency [8] 27.3 µM

C[C@H]1O[C@@H](O[C@H]2CC[C@@]3(C)[C@H](CC[C@@H]4[C@@H]3C[C@@H](O)[C@]3(C)[C@@H](C5=CC(=O)OC5)CC[C@]43O)C2)C[C@H](O)[C@@H]1O[C@H]1C[C@H](O)[C@H](O[C@H]2C[C@H](O)[C@H](O[C@@H]3O[C@H](CO)[C@@H](O)[C@H](O)[C@H]3O)[C@@H](C)O2)[C@@H](C)O1
inactive: Potency [2] | Potency [4] | Potency [5] | outcome [6]
active: Potency [1] 0.168 µM | Potency [3] 0.188 µM | Potency [8] 0.298 µM

COc1cc(C(C)C)ccc1C
inactive: activity change, negative = cytotoxicity [1] 2.27% [at 19 µM] | activation [2] 0.232% [at 19 µM] | activity change, negative = cytotoxicity [3] -0.566% [at 19 µM] | cAMP activity change [9] 3.96% [at 18.9 µM, hits give high values] | activity change, negative = inhibition [10] -0.443% [at 19 µM] | activity change, negative = cytotoxicity [5] -2.95% [at 19 µM] | activation [6] 2.45% [at 19 µM] | activity change, negative = inhibition [7] 2.91% [at 18.9 µM] | activity change, negative = cytotoxicity [8] -15.7% [at 18.9 µM]
